# Results taken from ChEMBL document CHEMBL3988442, “University of Dundee, Small-Polar-MMV Screening Library” (2021).
# The whole screen tested about 48,000 compounds, of which about 13,000 (27%) showed an effect of 50% or more. This is one part of the list.
# Tested on: Wolbachia pipientis
# Assay: Anti-Wolbachia Cell-Based Screen
# Assay type: functional
# Design: scale not given: in the data most compounds retested in dose-response had high values
# Conditions: 5 µM
row,Structure (SMILES),Percent Effect [%]
1,Fc1ccc(-c2nc(CNC3CCc4ncnn4C3)co2)cc1 (stereo not drawn),119.4
2,COc1cccc(CN2CCN(C(=O)Nc3nc(C)ns3)CC2=O)c1,-7.215
3,CO[C@H]1CCN(Cc2ccoc2)C[C@@H]1Cc1ccccc1.O=C(O)C(F)(F)F,68.19
4,CCOc1ccccc1N1CCN(c2nnc(C)o2)CC1,100.3
5,O=C(NC1CC1)NC(c1cc(F)ccc1F)C1CC1 (stereo not drawn),-0.2014
6,CC(C)CC(=O)N(C)Cc1nc(C(F)(F)F)cs1,105.6
7,O=C(Nc1cnn(CC(=O)N2CCCCO2)c1)c1ccsc1,8.582
8,O=C(c1ccc(=O)[nH]c1)N1CCC(Oc2cccc(C(F)(F)F)c2)CC1,-22.64
9,O=S(=O)(N[C@H]1CC[C@H]1NC1Cc2ccccc2C1)c1cccnc1,1.504
10,CC(C)(C)OCCN1CCCC1c1nc(Cc2ccc(F)cc2)no1 (stereo not drawn),28.24
11,CC(=O)N1CCN(C(=O)c2snnc2C)[C@H]2CS(=O)(=O)C[C@H]21,-13.7
12,COc1cccc(C2C3=C(COC3=O)Nc3[nH]nc(C)c32)c1O (stereo not drawn),0.9958
13,COCc1ccccc1C(=O)N(C)Cc1ncc(C)c(OC)c1C,29.72
14,CCC(=O)CNC(=O)CCn1nc2ccccn2c1=O,-17.3
15,COc1ccccc1-c1nnc([C@H]2CCN(C(C)=O)C2)o1,4.286
16,O=C(CCO)N[C@H]1CN(CC2CCC2)C[C@@H]1c1ccccc1,4.649
17,COc1cccc(Cl)c1C(C(=O)O)N1CCC(O)(c2cccnc2)CC1 (stereo not drawn),0.4267
18,CCc1nnc2n1CCN(Cc1csc(-c3ccc(C)o3)n1)C2,-1.199
19,CN(CC(F)F)C(=O)c1cn(-c2ccc(Br)cc2)cn1,1.903
20,COCC(=O)N[C@@H]1CN(Cc2c[nH]nc2-c2cccs2)C[C@H]1O,113.8
21,O=C(CC1CCCO1)Nc1ccn(Cc2cccc3cccnc23)n1 (stereo not drawn),-4.253

row,Structure (SMILES),Percent Effect [%]
1,CCN1CCN(C(=O)NC(C)c2noc(-c3ccccc3)n2)CC1 (stereo not drawn),0.3597
2,Cc1nnn2c1COCC(CNCc1nccs1)C2.O=C(O)C(F)(F)F (stereo not drawn),-0.1911
3,CCN1Cc2ccccc2CC2(CCN(CC3CCC3)CC2)C1=O,112.5
4,Cc1nc(CN(C)C2CCN(CCC(=O)N3CCOCC3)C2)no1 (stereo not drawn),118.2
5,CC(C)NC(=O)N1CCC2(CC(C(=O)NCc3cccnc3)=NO2)C1 (stereo not drawn),-3.064
6,CCCc1nc(CN(CC)C(=O)c2ccc3c(c2)nnn3C)no1,9.755
7,COc1ccc(CN(CC2CCCO2)c2nc3c(s2)c(C)nn3C)cc1 (stereo not drawn),-25.43
8,Cc1cc(CN2CC[C@H]3OCC[C@@]3(C(=O)NCc3ccco3)C2)no1.O=C(O)C(F)(F)F,-7.292
9,COc1cc(N2CCC(c3nccn3Cc3ccccc3)CC2)ncn1,-9.757
10,Cc1noc(C)c1CN(C)CC1CCCN1c1cccnn1 (stereo not drawn),-0.05919
11,CC(C)COCC(NC(=O)CSc1nnc[nH]1)c1ccco1 (stereo not drawn),34.68
12,COCCn1ccc2c(NC(=O)c3n[nH]c4c3CCC4)cccc21,97.48
13,O=C(c1ccc[nH]1)N1C[C@H]2CC[C@@H]1CN(C1Cc3ccccc3C1)C2,-8.418
14,Cc1cnn(C2CCCN(C(=O)c3ccnc(-n4cncn4)c3)C2)c1 (stereo not drawn),91.3
15,COc1cccc(S(=O)(=O)CCN2CCCN(C(C)=O)CC2)c1,-4.305
16,CCn1nc(C)cc1C(=O)NCc1nc(C)cc(C)n1,-9.292
17,Nc1nccnc1C1CN(Cc2ccc(OCC(=O)O)cc2)CCO1 (stereo not drawn),171.8
18,O=C1CCC(=O)N1c1nn(Cc2cccc(F)c2)cc1Cl,81.78
19,CCOCc1nc2c(c(NCCNC(C)=O)n1)CCN(C(C)=O)CC2,14.8
20,O=C(CCNC(=O)c1sccc1-c1ccccc1)NC1CCS(=O)(=O)C1 (stereo not drawn),26.53
21,O=C(CCc1ccsc1)N1CCC(Cc2ccc(CO)cc2)C1 (stereo not drawn),-8.756

row,Structure (SMILES),Percent Effect [%]
1,CCOCC(=O)Nc1ccc(N2CCSCC2)cc1C,-9.938
2,COc1ccccc1C1(CNc2nnc(C)c(C)c2C#N)CCCC1,-5.07
3,CN(C)C(=O)C1CN(c2ncccn2)CCN1C (stereo not drawn),84.43
4,Cc1nc(-c2ccco2)ccc1C(=O)N1CCc2nnc(N)cc2C1,-5.155
5,O=C(NC[C@H]1OC[C@@H]2CCN(C(=O)c3ccco3)C[C@@H]21)C1CC1,-4.179
6,COc1cc(O)ccc1CN1CCN(C2CCc3ccccc3C2)CC1 (stereo not drawn),95.73
7,COc1ccc(-c2cc(C3CCOC3)c(C#N)c(N)n2)cn1 (stereo not drawn),-5.09
8,CC(=O)N1CCO[C@@H]2CN(S(=O)(=O)c3cccnc3)C[C@@H]2C1.O=C(O)C(F)(F)F,105.8
9,Cc1noc(CCCC(=O)NC(C)c2nnc3n2CCCCC3)n1 (stereo not drawn),-8.198
10,CCc1cc(N2CCCC(c3noc(CC)n3)C2)ncn1 (stereo not drawn),-9.129
11,CCc1noc(C)c1-c1nc(Cc2cccs2)nn1C1CCN(C)CC1,-27.77
12,Cc1nc(N(C)C)nc2c1COCC21CCN(C(=O)NC(C)C)C1 (stereo not drawn),14.65
13,Cc1ccc(=O)n(CC2(O)CCN(Cc3cc(C)c(O)c(C)c3)CC2)n1.O=C(O)CC(O)(CC(=O)O)C(=O)O,-13.33
14,CCc1nc(CN2CCN(C(=O)c3cnccn3)CC2)cs1,-1.168
15,O=C(Nc1ccccc1OCCc1ccccn1)N1CC[C@@H](O)C1,116.1
16,CC(CO)(NC(=O)Nc1nnc(C(F)F)s1)C1CC1 (stereo not drawn),-2.731
17,Cn1c(=O)n(C)c2nc(Cl)c(CC(=O)c3ccccc3)n2c1=O,119.1
18,Cc1nn(C)c(C)c1NC(=O)CNc1cc(C(F)(F)F)ccc1F,-4.216
19,CCC(NC(=O)c1cc(CC(C)C)nn1C)c1cccc(C)n1 (stereo not drawn),-23.09
20,CSC(C)C(=O)NCCCc1cc(N)n(-c2ccccc2)n1 (stereo not drawn),6.591
21,O=C(NCc1ccc(Cl)s1)c1cc(CN2CCCC(O)C2)on1 (stereo not drawn),3.439
